Compound activity as filed in PubChem BioAssay.
MARV entry inh – inhibitors of Marburg virus binding or cell entry; Potency, µM (series often up to 37.8 µM), usual class: inhibitors; 300,000 compounds, 1.8% hits; Marburg virus pseudotyped entry inhibition, cell reporter; calls by dose curve; tested in HEK293 cells
VACV mCherry inh – vaccinia inhibition (mCherry reporter); Vaccinia virus mCherry reporter infection, fluorescence; AID 720579; Potency, µM (titrated, usually from 36.5 µM), usual class: inhibitors; 310,000 compounds, 0.63% hits; calls by dose curve; tested in A549 cells; further: nearly all actives have a fitted effect of over 35% in size
FMDV inh – blocks foot and mouth disease virus; AID 1159524; 410,000 compounds, 1.2% hits; FMDV antiviral cell-based qHTS; Potency, µM (highest dose often 57.9 µM), actives largely listed as inhibitors; calls by dose curve; tested in HEK293T cells; further: read-out not given here; nearly all actives have a fitted effect of over 45% in size
LASV entry inh – Lassa virus entry inhibition. Lassa virus pseudotype entry inhibition, cell reporter. Potency, µM (series often up to 37.9 µM), actives largely listed as inhibitors. 300,000 compounds, 1.2% hits; calls by dose curve; tested in HEK293 cells; further: nearly all actives have a fitted effect of over 50% in size
HCMV inh – human cytomegalovirus inhibition. activity change, negative = inhibition, % at 57.5 µM. HFF cells, HCMV-luciferase reporter, 72 h; active compounds read low. 410,000 compounds, 4.5% hits; in the data active means activity change below about -60%; inconclusive means no clear call, values can overlap the other calls; inactive means above about -39%
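Cell-based, HFFs, 1000 cells/well, 16 h 37C; cpds in DMSO + HCMV-luc, MOI 1 PFU/cell; 72 h 37C; OneGlo luminescence after 5 min RT; norm. to buffer vs Salinomycin 10uM.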
VACV Venus inh – vaccinia inhibition (Venus reporter); Vaccinia virus Venus reporter expression, fluorescence; Potency, µM (series often up to 36.5 µM), usual class: inhibitors; 330,000 compounds, 0.46% hits; AID 720580; calls by dose curve; tested in A549 cells; further: nearly all actives have a fitted effect of over 30% in size
Large screens that a line does not name were inactive. Compounds with a hit are over-represented: about 6.5% of the library has one in this group of screens.

O=c1[nH]c(SCc2nc3c(cnn3-c3ccccc3)c(=O)[nH]2)nc2ccccc12	MARV entry inh 1µM, LASV entry inh 0.71µM, HCMV inh -92 (no result: VACV mCherry inh)
O=C(NCC1CC1)C1=COC2=NC(=O)N(Cc3cccc(Cl)c3)CCN12	none (no result: MARV entry inh, VACV mCherry inh, FMDV inh, LASV entry inh, VACV Venus inh)
COc1cc(C=NNc2ncnc3c2cnn3C(C)C)ccc1O	LASV entry inh 12.5µM (no result: MARV entry inh, VACV mCherry inh, FMDV inh, HCMV inh, VACV Venus inh)
CN(C)c1ccc(N=Nc2ccccc2C(=O)OCC(=O)NCC2CCCCC2)cc1	MARV entry inh inconclusive, HCMV inh -61
CCn1cc(/C=C(\NC(=O)c2ccc(OC)c(OC)c2)C(=O)NCCCn2ccnc2)c2ccccc21	none
COc1c(C)cc(C(=O)C2CCCN(C(=O)c3ccc4[nH]ccc4c3)C2)cc1C (centres undefined)	LASV entry inh 4.47µM, HCMV inh inconclusive
C=CCCC(=O)N1C[C@H]2CON(C)[C@H]2C[C@H]1c1ccc(Br)cc1	HCMV inh -101 (no result: MARV entry inh, LASV entry inh)
Cc1ncc2c(c1CNS(=O)(=O)N(C)C)CCN(C(=O)c1ccc(F)cc1Cl)C2	none (no result: MARV entry inh, LASV entry inh, HCMV inh)
CC[C@]1(c2ccccc2OC)ON(c2ccccc2C(F)(F)F)C1=O	FMDV inh 22µM, VACV Venus inh inconclusive (no result: MARV entry inh, LASV entry inh)
Cc1ccc(Cc2nc3ccccc3nc2SCC(=O)N2CCCCC2)cc1	none (no result: MARV entry inh)
